Values joined by “and” are separate entries in the source; they are usually repeats but may differ in a detail not shown here. Equal values may be shown once. Hit rate of the full screen: of about 330,000 compounds, about 1,500 (0.45%) were called active. Rule as the data show it: active = inhibition above about 45% (passing the limit was not always enough); inconclusive = no clear call, values can overlap the other calls. The full list was thinned out, with actives kept by preference.
Each compound was assayed against Ubiquitin-conjugating enzyme E2 N (Homo sapiens) (UniProt P61088) (assay: UBC13 polyubiquitin chain formation inhibitors, primary screen, biochemical, TR-FRET, uHTS (AID 485273)). Conditions: at 20 µM, hits give high values.
Ubiquitin-conjugating enzyme E2 N (Homo sapiens), sequence (P61088 whole entry, looked up): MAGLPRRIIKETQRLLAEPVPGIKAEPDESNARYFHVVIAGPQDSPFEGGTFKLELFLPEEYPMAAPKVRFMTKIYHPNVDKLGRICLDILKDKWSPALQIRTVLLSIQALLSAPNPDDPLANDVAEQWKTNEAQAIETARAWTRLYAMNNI

Structure (SMILES)	inhibition
COc1ccc(C=C(C#N)C#N)c(CSc2ccccn2)c1	3.1% (inactive)
CCC1=Nc2cc(C(=O)NCCN3CCCC3)ccc2Sc2ccc(C)cc21	17.6% (inactive)
O=c1cc(CO)oc(C(Nc2cccc([N+](=O)[O-])c2)c2ccccn2)c1O (stereo not drawn)	94.8% (active)
CN(c1ccccn1)c1ncnc2[nH]ncc12	5.9% (inactive)
CCOc1ccc(N(CC(=O)NCCc2ccc(OC)cc2)S(C)(=O)=O)cc1	3.8% (inactive)
CCc1ccc(NC(=O)N[C@H](C(=O)O)C(C)CC)cc1 (stereo partly drawn)	10% (inactive)
COc1ccc(C(CNC(=O)c2cccc(S(=O)(=O)Nc3ccccc3Cl)c2)N2CCOCC2)cc1 (stereo not drawn)	2.8% (inactive)
O=C(Nc1cccnc1Oc1ncnc2cc(Cl)ccc12)c1ccc(F)cc1	2.8% (inactive)
CC1(C)Cc2ccccc2-c2[nH]c(=S)[nH]c(=O)c21	62.2% (active)
O=[N+]([O-])c1cccc(S(=O)(=O)NCc2ccccn2)c1	-12.9% (inactive)
CNc1nc(Nc2ccc(C)c(Cl)c2)nc(N)c1[N+](=O)[O-]	9.3% (inactive)
Cc1cc(C)n(CC(O)COc2ccc(C(C)(C)C)cc2)n1 (stereo not drawn)	-14.2% (inactive)
Cc1cc([N+](=O)[O-])c(NC2CCCCC2)c([N+](=O)[O-])c1	-28.1% (inactive)
O=C(Cn1c[n+](CC(=O)c2ccc([N+](=O)[O-])cc2)cn1)c1ccc([N+](=O)[O-])cc1	-18.4% (inactive) and -8% (inactive)
CCOC(=O)N1CCN(C(=O)Cc2ccc(-n3c(=S)[nH]c4ccccc4c3=O)cc2)CC1	46.3% (active)
COc1ccc(NC2=CC(=S)NC(C)(C)C2)cc1	-9.8% (inactive)
CN(C(=O)COC(=O)c1cc(=O)[nH]c2ccccc12)C1CCCCC1	5.6% (inactive)
CN(C(=O)CSc1nnc(-c2ccc(C(C)(C)C)cc2)n1C)C1CCS(=O)(=O)C1 (stereo not drawn)	-4.3% (inactive)
O=C(Nc1cccc(C(=O)NC2CC2)c1)c1ccc(F)c(S(=O)(=O)N2CCOCC2)c1	3.1% (inactive)
c1ccc(-c2ccccc2OCCN2CCCCC2)cc1	5.8% (inactive)
c1ccc2c(CCN3CCNC[C@H]3Cc3cccc4ccccc34)cccc2c1	46.1% (active)
CC(=O)NC(Cc1ccc(F)c(F)c1)C(=O)NC1CCN(c2nnnn2-c2ccccc2)CC1 (stereo not drawn)	-5.3% (inactive)
COc1ccc2sc(-c3ccccc3OC)c(-c3ccc(OCCN4CCCC4)cc3)c2c1	60.6% (active)
CCOC(=O)[C@H]1[C@H]2COc3cc(OC)ccc3[C@@H]2N2C(=O)N(c3ccc(Br)cc3)C(=O)[C@@]12C	-15% (inactive)

Structure (SMILES)	inhibition
CCOc1ccccc1N1CN(Cc2ccccc2)CNC1=S	-1.7% (inactive)
NC(=O)NC(CC(=O)NNC(=O)c1ccccn1)c1ccc(Cl)cc1 (stereo not drawn)	93.2% (active)
CNC(=O)c1sc(Nc2ccc(OCc3ccccc3)cc2)nc1C	6.9% (inactive)
O=C(CCN1C(=O)C2CCCCC2C1=O)Nc1ccc(OC(F)F)cc1 (stereo not drawn)	1.3% (inactive)
COCCNC(=O)C(c1ccc(C)o1)N(Cc1cccs1)C(=O)c1snc(C(N)=O)c1N (stereo not drawn)	4.7% (inactive)
O=C(CCCCCN1C(=O)c2cccc3cccc(c23)C1=O)NCc1ccco1	57.4% (active)
COC(=O)[C@@H](Cc1ccccc1)NC(=O)NCCc1ccccc1	6.5% (inactive)
COc1ccc2sc(N(CCCN(C)C)C(=O)c3ccc(S(=O)(=O)N(C)C4CCCCC4)cc3)nc2c1	15.5% (inactive)
Cn1c(CCC(=O)OCC(=O)NCc2ccccc2Cl)nc(=O)c2ccccc21	2.8% (inactive)
Cc1ccc(N2C(=O)N3[C@@H]4c5ccccc5OC[C@@H]4[C@@H](c4ccccc4)[C@@]3(C)C2=O)cc1	6.8% (inactive)
CCCCCCCCCCOC(=O)Cn1c(COc2ccc(C)cc2)[n+](C)c2ccccc21	44.2% (inactive)
CCN1C(=NCc2ccc(OC)cc2)N[C@@H](CCc2ccccc2)[C@H](C(=O)NCc2ccc(OC)cc2)[C@H]1C	48.7% (active)
CCN(CC)CCC(c1ccc2c(c1)OCO2)c1c(OC)cc(OC)c2c(-c3ccccc3)cc(=O)oc12 (stereo not drawn)	32.1% (inactive)
CCCCCCCCCCOC(=O)Cn1c(COc2cccc(OC)c2)[n+](C)c2ccccc21	58.1% (active)
CCOC(=O)CNC(=O)CN1C(=O)CCSc2ccccc21	8.8% (inactive)
O=C(O)CCn1c(SCc2cc(=O)n3ccccc3n2)nc2ccsc2c1=O	-6.3% (inactive)
CN(C)/C=C/c1c(C#N)c(=O)ncn1Cc1ccccc1	-4.7% (inactive)
O=C(NCC(=O)N(c1ccccc1)C(C(=O)NCC1CCCO1)c1ccccc1)c1cccs1 (stereo not drawn)	-2.5% (inactive)
CC(=O)c1ccc(S(=O)(=O)Nc2ccc(C(=O)NCC(c3ccccc3)N(C)C)cc2)cc1 (stereo not drawn)	1.5% (inactive)
CCOC(=O)[C@@H]1[C@H]2COc3cc(OC)ccc3[C@H]2N2C(=O)N(c3ccc(F)cc3)C(=O)[C@]12C	53.6% (active)
COc1cccc(NC(=O)CN(C)C(=O)c2cc(C3CC3)nn2-c2ccccc2)c1	-2.2% (inactive)
Cc1ccccc1-n1cc(CNC(=O)C2CCC(=O)N(C3CC3)C2)cn1 (stereo not drawn)	8.4% (inactive)
C#CCOCCOCCOCCNc1nc(N2CCN(C(=O)C([C@@H](C)CC)n3cc(C(N)COC(=O)C(F)(F)F)nn3)CC2)nc(N2CCN(C(=O)[C@H](CCCCN)n3cc(C(N)CC(C)C)nn3)CC2)n1 (stereo partly drawn)	108% (active)
N/C(=N\OC(=O)CCc1ccccc1)c1ccc(Cl)cc1	3.8% (inactive)
